High-throughput results (PubChem BioAssay)
LDHA inh: inhibitors of human lactate dehydrogenase A; AID 1347041; activity change, % (values are at about 110 or 230 µM); 480,000 compounds, 0.15% hits; P00338; purified LDHA, NADH/diaphorase-resazurin fluorescence; active compounds read low; in the data active = activity change below about -30%; inconclusive = mostly about -25% to -30%;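 also: plate controls were DMSO wells for no effect and wells without enzyme for full effect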
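Remaining NADH was detected by diaphorase (0.133 mg/mL) converting 37 µM resazurin to fluorescent resorufin, read at 0 and 20 minutes. The preceding 5-minute room-temperature reaction used 2 nM LDHA, 0.2 mM sodium pyruvate and 0.06 mM NADH at pH 7.4.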
DT40 TDP1 CPT: growth inhibition of DT40 Tdp1-/-;hTDP1 cells with camptothecin (screen for TDP1 inhibitors). chicken DT40 Tdp1-/-;hTDP1 cells + 20 nM CPT, ATP luminescence, 48 h. Potency, µM (doses to about 46.2 µM), inactives show at the top dose activity change, negative = growth inhibition, hits mostly inhibitors. 420,000 compounds, 12% hits. AID 686979; also: potency is read from the fitted curve at half-maximal effect; nearly all actives have a fitted effect of over 55% in size
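Chicken DT40 Tdp1-/- cells stably complemented with human TDP1 were seeded at 400 cells/well in medium containing 20 nM camptothecin, exposed to pin-transferred compounds, and grown at 37 °C for at least 48 hr. Viability was read as ATP luminescence.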
VP16 counter: Gal4-VP16 reporter inhibition counter-screen | Drosophila S2 Gal4-VP16 UAS-luciferase, luminescence, 20 h | 310,000 compounds, 3.5% hits | Potency, µM (doses to about 53.6 µM), for the others: at the highest dose activity, negative = inhibition, usual class: inhibitors | AID 2546;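 also: Gal4-VP16 expression switched on by copper sulfate through the metallothionein promoter; potency is read from the fitted curve at half-maximal effect; nearly all actives have a fitted effect of over 50% in size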
IL-1B inflam inh: inhibitors of inflammasome signaling (IL-1 beta secretion); AID 743279; activity change, % at 57.5 µM; 360,000 compounds, 4.7% hits; THP-1 LPS/ATP IL-1B secretion, AlphaLISA, 16 h; active compounds read low; in the data active = activity change below about -50%; inconclusive = mostly about -30% to -49%
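Secreted IL-1B measured by AlphaLISA bead assay after 16 h compound exposure of THP-1 cells; compounds (final up to 57.5 uM) added 1 h before LPS (250 ng/mL) and ATP (1.25 mM) stimulation; lower signal means less secretion.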
RORg inh: blocks mouse ROR gamma transcriptional activity; P51450; Drosophila S2 Gal4-RORgamma UAS-luciferase reporter, 20 h; Potency, µM (top dose mostly 53.6 µM), inactives show at the highest dose activity change, negative = inhibition, most hits filed as inhibitors; 310,000 compounds, 5.4% hits; also: potency is read from the fitted curve at half-maximal effect; nearly all actives have a fitted effect of over 60% in size
Target sequence (P51450 whole entry, looked up, the tested form may be a part): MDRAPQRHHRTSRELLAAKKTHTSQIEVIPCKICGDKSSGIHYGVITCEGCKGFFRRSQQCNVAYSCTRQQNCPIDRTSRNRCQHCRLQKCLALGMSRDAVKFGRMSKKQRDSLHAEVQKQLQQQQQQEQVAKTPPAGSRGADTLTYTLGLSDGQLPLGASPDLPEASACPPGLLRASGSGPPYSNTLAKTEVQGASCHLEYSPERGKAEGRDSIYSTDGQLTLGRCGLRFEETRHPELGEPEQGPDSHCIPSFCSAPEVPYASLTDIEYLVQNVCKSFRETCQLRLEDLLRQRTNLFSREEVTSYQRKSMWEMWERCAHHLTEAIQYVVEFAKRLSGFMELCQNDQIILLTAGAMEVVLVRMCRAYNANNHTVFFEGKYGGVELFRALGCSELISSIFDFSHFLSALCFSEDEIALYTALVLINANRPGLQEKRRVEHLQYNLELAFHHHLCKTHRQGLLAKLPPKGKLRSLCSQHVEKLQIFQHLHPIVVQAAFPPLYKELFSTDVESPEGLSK
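Read-out: Photinus luciferase luminescence; inhibitors lower reporter signal. Insect Schneider cells with Gal4-ROR gamma fusion under metallothionein promoter, UAS reporter; 700 uM final copper sulfate induction, 20 hr, ambient temperature.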
DT40 TDP1 no CPT: qHTS for Inhibitors of human tyrosyl-DNA phosphodiesterase 1 (TDP1): qHTS in cells in absence of CPT; DT40 Tdp1-/- hTDP1 cells, no CPT, ATP luminescence, 48 h; Potency, µM (top dose mostly 46.2 µM), for the others: at the highest dose activity change, negative = growth inhibition, most hits filed as inhibitors; 420,000 compounds, 15% hits; also: potency is read from the fitted curve at half-maximal effect; nearly all actives have a fitted effect of over 55% in size
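Stably hTDP1-transfected Tdp1-null chicken DT40 cells were treated with library compounds minus camptothecin and grown for at least 48 hr at 37 °C, after which cellular ATP was quantified by luminescence.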
Starred values were filed as active, the others as inactive; ? = inconclusive; · = no result given; [ ] = remark or other dose. Sampled rows, rich in hits. Any-hit rate of the full collection: about 18%. Unless noted, calls follow the shape of the dose curve; as a rule, active = well fitted curve in the direction sought with a large enough effect; inconclusive = small, poorly fitted or top-dose-only effect, or another doubt; inactive = no such curve, though single readings can be large; an effect the other way counts as inactive or inconclusive. Unless noted, % is scaled to controls: 0 for no effect and ±100 for the full control effect.

SMILES	LDHA inh	DT40 TDP1 CPT	VP16 counter	IL-1B inflam inh	RORg inh	DT40 TDP1 no CPT
NCC12CC3CC(C1)CC(c1ccc(Cl)cc1)(C3)C2	-3	6.5µM*	?	-89*	?	6.5µM*
COc1ccc2cnn(CC(=O)Nc3cc(F)ccc3F)c(=O)c2c1OC	16	·	·	·	·	·
Cc1cccc(N2CCN(CC(=O)NC(=O)NCC(F)(F)F)CC2)c1	-10	·	·	·	·	·
COc1ccc2[nH]c(=O)c(CN(CC3CCCO3)C(=S)Nc3ccccc3)cc2c1 (stereo unspecified)	-10	?	-19%	-16	-9%	?
CC(Sc1nnc(CN2CCCC2)n1Cc1ccccc1)C(=O)Nc1ccc(F)cc1Cl (stereo unspecified)	1	18µM*	·	?	·	26µM*
CCOC(=O)COc1c(OC)cc(Cl)cc1C1Nc2ccccc2C(=O)N1c1cccc(C)c1 (stereo unspecified)	-2	?	-12%	-11	26%	26µM*
CCCCC(=O)Nc1nc(C)c(-c2csc(Nc3ccccc3OC)n2)s1	5	23µM*	-2%	-19	6%	?
COc1ccc2c(CNCc3ccco3)c(C(=O)O)n(Cc3ccc(F)cc3Cl)c2c1	3	?	·	·	·	2.6µM*
COC(=O)c1ccccc1NC(=S)N(Cc1ccc2c(c1)OCO2)Cc1cc2cc(OC)ccc2[nH]c1=O	-2	9.2µM*	?	0	33%	16µM*
CNc1c([N+](=O)[O-])cnn1-c1ccc(Cl)cc1Cl	-3	?	-4%	-19	19%	-20%
CCOC(=O)c1c(NC(=O)COc2ccccc2)sc(Cc2ccc3c(c2)OCO3)c1C	3	·	·	·	·	·
CCn1c(CNC(=O)c2ccc3c(c2)OCO3)nnc1SCC(=O)c1ccc(OC)cc1	-30*	·	·	·	·	·
Cc1cc(Cl)ccc1OC(=O)c1cc2ccccc2oc1=O	-7	·	·	·	·	·
CC(=O)Nc1cc(-c2cccc(C(=O)N(C)C)c2)cn2c(-c3ccccc3)cnc12	3	?	·	-11	·	?
COc1cc(-c2cnc3c(NC=O)cc(-c4ccsc4)cn23)cc(OC)c1OC	1	0.18µM*	·	135	·	0.16µM*
CCCCOc1ccc(C(=O)CCN2CCOCC2)cc1	-4	5.2µM*	?	-104*	?	6.5µM*
CC(C)(C)NC(=O)Cc1n[nH]c(=O)c2ccccc12	0	·	·	·	·	·
CNC(=S)N/N=C(/C)c1ccc([N+](=O)[O-])cc1	1	·	·	·	·	·
CCc1ccccc1N(C(=O)c1snc(C(N)=O)c1N)C(C(=O)NCC1CCCO1)c1ccc(OC)c(OC)c1 (stereo unspecified)	-3	16µM*	3%	8	0%	12µM*
O=Cc1ccc(OCc2cccc(Cl)c2)cc1	8	·	·	·	·	·
CCCOc1ccc(NC(=O)CC2C(=O)N(c3ccc(Cl)cc3)C(=O)N2CCc2ccncc2)cc1 (stereo unspecified)	6	?	·	·	·	26µM*
O=C(c1cccs1)N(Cc1ccc2[nH]ccc2c1)C1CC1	0	·	·	·	·	·
Cc1c(C(=O)O)oc2ccc(S(=O)(=O)N3CCCC3)cc12	-8	9%	-17%	25	-6%	10%
CCOC(=O)N(C)c1c(CC)nc2c(OCC(=O)C(C)(C)C)cccn12	-4	-22%	·	8	·	-20%
O/N=C(/C[n+]1csc2ccccc21)c1ccccc1	-1	1.1µM*	·	·	·	1.1µM*
SMILES	LDHA inh	DT40 TDP1 CPT	VP16 counter	IL-1B inflam inh	RORg inh	DT40 TDP1 no CPT
CCCCNCc1nc2ccccc2c(=O)[nH]1	4	-16%	?	-52*	10µM*	-28%
COc1cc(C(=O)NCCCCc2ccccc2)cc(OC)c1OC	-2	?	-9%	-2	7%	5.8µM*
Cc1ccc(C)c(CN2C(=O)c3ccccc3S(=O)(=O)c3ccc(C(=O)N(C)C4CCCCC4)cc32)c1	4	?	·	·	·	21µM*
O=C1OCC(c2ccccc2)=C1c1ccccc1[N+](=O)[O-]	2	-10%	14%	32	4%	?
CCn1nc(C)c(CN2CCc3c([nH]c4ccccc34)C2c2ccc(F)c(OC)c2)c1C (stereo unspecified)	5	29µM*	4%	-15	0%	12µM*
O=C(c1ccc2c(c1)OCCO2)N1CCN(c2ncc(C(F)(F)F)cc2Cl)CC1	3	?	·	5	·	16µM*
COc1ccc(CCNc2oc(-c3cccc4ccccc34)nc2C#N)cc1OC	-8	·	·	·	·	·
Cc1cc(NC(=O)CN2CCC(n3nnc4cc(C(F)(F)F)ccc43)CC2)no1	-4	?	0%	-25	3%	?
CC(C)Oc1cccc(C(=O)NC(=S)Nc2ccc3c4c(cccc24)CC3)c1	-4	?	?	-23	11µM*	?
CCOc1cc(N2CCOCC2)c(OCC)cc1NC(=O)COC(=O)c1cc2ccccc2cc1O	8	?	2%	3	4%	?
Cc1cccc(C)c1NC(=O)C(C)N1CCN(C(=O)c2cccs2)CC1 (stereo unspecified)	-5	·	·	·	·	·
CCCn1c(C(C)Nc2nc(-c3cccc(Br)c3)cs2)nc2ccccc21 (stereo unspecified)	2	?	?	15	4.5µM*	?
O=C(NC1CCCC1)C(c1ccc(F)cc1)N(Cc1ccccc1Cl)C(=O)CCl (stereo unspecified)	-7	5.8µM*	-10%	-91*	-13%	3.3µM*
COc1ccc(-c2nc(C#N)c(NC(C)c3ccccc3)o2)cc1OC (stereo unspecified)	0	?	-3%	?	?	16µM*
CCOC(=O)C1=C(C)N(C[C@@H]2CC[C@@H](Cc3ccc(-c4ccccc4)cc3)O2)C(=O)NC1C1CC1 (stereo partly specified)	0	?	·	11	·	21µM*
Cc1cccc(C(=O)Nc2nc3ccc(S(C)(=O)=O)cc3s2)c1	1	-21%	?	?	-23%	-17%
CC#CCN(Cc1ccco1)C(=O)C1CCC(=O)N(CCc2cccc(F)c2)C1 (stereo unspecified)	2	21µM*	·	-2	·	15µM*
CCCCn1c(N)c(N(CC)C(=O)C2Cc3ccccc3C(=O)O2)c(=O)[nH]c1=O (stereo unspecified)	0	·	·	·	·	·
C[C@H]1CN([C@@H](C)CO)C(=O)CCCn2nncc2CO[C@H]1CN(C)S(=O)(=O)c1ccc2ccccc2c1	-3	?	·	-11	·	23µM*
CCN(c1ccccc1)S(=O)(=O)c1cc2c(cc1C)NC(=O)CO2	1	-1%	7%	23	-14%	-11%
CCOC(=O)C1CCCN(C(=O)c2ccc3[nH]c4c(c3c2)CC(C)CC4)C1 (stereo unspecified)	2	-19%	·	9	·	?
O=C(O)CCSc1ccccc1F	4	·	·	·	·	·
Cc1cccc2sc(N(CCN(C)C)C(=O)c3ccc4ccccc4c3)nc12	3	?	-4%	-9	-21%	?
CN(Cc1ccc(F)cc1)C(=O)c1ccc(Cl)c(S(=O)(=O)NC2CC2)c1	-4	·	·	·	·	·
CCCCC(C(=O)NC1CCCC1)N(C(=O)c1snc(C(N)=O)c1N)c1ccc(C)cc1 (stereo unspecified)	-6	18µM*	-2%	-17	0%	?
